Measured values published in PubChem BioAssay (NCATS).
Records with an inconclusive call do not appear. Where a call stands in place of a potency, no number is given. Values without a mark were called inactive. Calls of active or inactive are those of the source. Calls follow the shape of the dose curve; as a rule, active = well fitted curve in the direction sought with a large enough effect; inconclusive = small, poorly fitted or top-dose-only effect, or another doubt; inactive = no such curve, though single readings can be large; an effect the other way counts as inactive or inconclusive. Numbered stars: 1 amine (or outer) side, 2 acyl side, 3 side chain; on linkers, the order of the positions; unused ones are H or OH. Bridge positions count the residues as written; N and C are the ends. Square brackets hold non-standard residues; d marks the D form. Peptide text beside a SMILES is read from it. Hyp = O=C(O)[CH]1C[CH](O)CN1; Phe(ol) = N[CH](CO)Cc1ccccc1; Iva = CC[C](C)(N)C(=O)O; X4 = O=C(CCC[*:2])[*:1]; 2Abz = Nc1ccccc1C(=O)O; Aib = CC(C)(N)C(=O)O

Experiments:
[1] = target: Cellular tumor antigen p53 (Homo sapiens) (UniProt P04637); assay: Primary qHTS for small molecule compounds that upregulate eGFP-tagged delta133p53alpha (in N-terminal) cells. (AID 2060322); conditions: NCI-H358 eGFP-delta133p53alpha fluorescence, 24 h; activation: stronger effect = higher value; also: nearly all actives have a fitted effect of over 75% in size; also: potency is read from the fitted curve at half-maximal effect;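 as to activation: cells pre-induced with doxycycline then dosed without doxycycline; series mostly up to about 56 µM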
Cellular tumor antigen p53 (Homo sapiens), sequence (P04637 whole entry, looked up): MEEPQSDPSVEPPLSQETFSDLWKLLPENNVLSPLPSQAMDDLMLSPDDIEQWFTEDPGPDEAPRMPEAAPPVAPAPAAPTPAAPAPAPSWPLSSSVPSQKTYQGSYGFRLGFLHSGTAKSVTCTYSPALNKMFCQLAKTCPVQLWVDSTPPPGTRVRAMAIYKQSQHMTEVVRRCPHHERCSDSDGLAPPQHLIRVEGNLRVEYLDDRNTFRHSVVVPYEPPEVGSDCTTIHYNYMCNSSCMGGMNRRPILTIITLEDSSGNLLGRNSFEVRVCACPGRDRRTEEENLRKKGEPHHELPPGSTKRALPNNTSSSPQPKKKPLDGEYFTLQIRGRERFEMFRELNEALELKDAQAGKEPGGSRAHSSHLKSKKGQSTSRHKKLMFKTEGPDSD
How it was run: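 NCI-H358 cells pre-induced 24 h with 10 ng/ml doxycycline for eGFP-delta133p53alpha, plated dox-free and exposed 24 h at 37C to titrated compounds. Fixed, Hoechst-stained; gated GFP peak intensity by laser scanning cytometry, normalized to DMSO (0%) and 57.5 uM 5-azacytidine (100%).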

[2] = target: Aldehyde dehydrogenase, mitochondrial (Homo sapiens) (UniProt P05091); assay: qHTS for Inhibitors of the Aldehyde Dehydrogenase Family (ALDH2) Primary screen (AID 2061308); also: nearly all actives have a fitted effect of over 55% in size
[3] = target: Retinaldehyde dehydrogenase 3 (Homo sapiens) (UniProt P47895); assay: qHTS for Inhibitors of the Aldehyde Dehydrogenase Family (ALDH1A3) Primary screen (AID 2061315); also: potency is read from the fitted curve at half-maximal effect

SMILES	activation [1] [%]	Potency [2]	Potency [3]	activity change, negative = inhibition [2]	activity change, negative = inhibition [3]	Potency [1]
COc1cc(O)c2c(c1)C1(OC2=O)C(C)=CC(=O)C1O (stereo not given)	-16	inactive	inactive	–	–	–
CC(=O)OCC1(O)CCC2C(COC3OC(CO)C(O)C(O)C3OC(=O)/C=C/c3ccc(O)cc3)=COC(OC(=O)CC(C)C)C21 (stereo not given)	11.5	inactive	inactive	–	–	–
C[C@H]1/C=C/C=C/C=C/C=C/C=C/[C@@H](O)[C@H](C(=O)O)[C@H](O)C[C@H](O)CCC[C@H](O)C[C@H](O)C[C@H](O)[C@@H](C)C(=O)O[C@@H]1C	13.7	inactive	inactive	–	–	–
C=CC(C)(O)CC/C=C(\C)C(=O)OC1C(O)C(CO)OC(OC(=O)C23CCC(C)(C)CC2C2=CCC4C5(C)CCC(OC6OC(COC7OCC(OC(C)=O)C(O)C7OC7OC(COC(C)=O)C(O)C(O)C7OC(C)=O)C(O)C(O)C6OC6OCC(O)C(O)C6O)C(C)(C)C5CCC4(C)C2(C)C(O)C3O)C1OC1OCC(OC2OCC(O)C(OC3OCC(O)C(O)C3O)C2O)C(O)C1O (stereo not given)	-12.2	–	–	11.4% [at 11.2 µM]	12.6% [at 11.2 µM]	–
COc1ccc([C@H]2OC[C@H]3[C@@H]2CO[C@@H]3c2ccc(O[C@@H]3O[C@H](CO)C(O)[C@H](O)[C@H]3O)c(OC)c2)cc1OC (stereo not given in full)	-1.79	inactive	inactive	–	–	–
C/C=C/C=C/C=C/C(=O)O[C@@H]1C=C(CO)C(O)(C(=O)O)[C@@]2(C)CCCC(C)(C)[C@H]12 (stereo not given in full)	-9.92	inactive	inactive	–	–	–
COc1ccc(O[C@@H]2O[C@H](CO)[C@@H](O)[C@H](O)[C@H]2O)cc1OC	-17	inactive	inactive	–	–	–
CC1(C=O)CC[C@]2(C(=O)O[C@@H]3O[C@H](CO)[C@@H](O)[C@H](O)[C@H]3O)CC[C@]3(C)C(=CCC4[C@@]5(C)C[C@H](O)[C@H](O[C@@H]6OC[C@@H](O)[C@H](O)[C@H]6O)[C@@](C)(CO)C5CC[C@]43C)C2C1 (stereo not given in full)	6.87	inactive	inactive	–	–	–
CC1(C)CC=C(c2cnc3ccccc3c2)c2cc(C(=O)Nc3ccc(C(=O)O)cc3)ccc21	3.34	inactive	inactive	–	–	–
CC(=O)N[C@H]1[C@H](O[C@H]2CC[C@@]3(C)C(CC[C@]4(C)C3CC=C3C5CC(C)(C)CC[C@]5(C(=O)O)[C@H](O)C[C@]34C)C2(C)C)O[C@H](CO[C@@H]2OC[C@H](O)[C@H](O)[C@H]2O[C@@H]2OC[C@@H](O)[C@H](O)[C@H]2O)[C@@H](O)[C@@H]1O (stereo not given in full)	-19.1	inactive	inactive	–	–	–
C/C(=C\C(=O)C[C@@]12C(=O)O[C@]3(C)CC[C@H]1C[C@H]23)C(N)=O	9.92	inactive	inactive	–	–	–
COc1cc(C2Oc3c(O)cc(CCCO)cc3C2CO)ccc1O[C@H]1O[C@H](C)[C@@H](O)[C@H](O)[C@@H]1O (stereo not given in full)	-19.1	inactive	inactive	–	–	–
CC[C@H](C)[C@@H]1NC(=O)[C@H](Cc2ccc(OC)cc2)NC(=O)CCCSC[C@@H](C(=O)N2CCC[C@H]2C(=O)N[C@@H](CC(C)C)C(=O)NCC(N)=O)NC(=O)[C@H](CC(N)=O)NC(=O)[C@H](CCC(N)=O)NC1=O (Y(Me)IQNCPLG-NH2; linker N-5 via X4)	-10.3	inactive	inactive	–	–	–
Cc1noc(-c2ccc(-c3ccc(CC(=O)O)cc3)cc2)c1NC(=O)O[C@H](C)c1ccccc1	-1.79	inactive	inactive	–	–	–
CCCCNc1ncc(C(=O)NCc2ccc(-n3ccnc3)cc2)c(NC2CCC(O)CC2)n1 (stereo not given)	–	inactive	inactive	–	–	21.3 µM (active)
COc1ccc(C(O)C(C)OC2OC(CO)C(O)C(O)C2O)cc1 (stereo not given)	-7.63	inactive	inactive	–	–	–
CC1C=CC2CCCCC2C1CCC1CC(O)CC(=O)O1 (stereo not given)	-0.893	inactive	inactive	–	–	–
Cc1cc(N2CCCCC2)nc2ccccc12	13.7	inactive	inactive	–	–	–
CC(C)=C1CC2[C@](C)(CC[C@@H](OC(=O)C3(C)OC3C)[C@@]2(C)O)CC1=O (stereo not given in full)	-20.6	inactive	inactive	–	–	–
CCOc1cc(CNC2CCCC2)cc(Cl)c1OCc1ccc(Cl)cc1	–	inactive	inactive	–	–	21.3 µM (active)
Cc1cc(CNC(=O)c2cc(C(=O)NCc3ccc(F)c(C)c3)ncn2)ccc1F	1.67	inactive	inactive	–	–	–
CC(C)(O)c1ccc2c(c1)C(=O)C[C@H]1[C@](C)(C(=O)O)CCC[C@]21C	-1.53	inactive	inactive	–	–	–
CO[C@H]1[C@@H](O)[C@H](O[C@H]2CC[C@@]3(C)C(CCC4C3CC[C@]35COC6(COC(=O)C6)C3CCC45O)C2)O[C@@H](C)[C@@H]1OC1OC(CO)C(OC2OC(CO)C(O)C(O)C2O)C(O)C1O (stereo not given in full)	6.87	inactive	inactive	–	–	–

SMILES	activation [1] [%]	Potency [2]	Potency [3]	activity change, negative = inhibition [2]	activity change, negative = inhibition [3]	Potency [1]
CC(=O)NC(Cc1ccccc1)C(=O)NC(C(=O)O)C(C)C (stereo not drawn) (Ac-Phe-Val-OH; configuration not given here)	0	inactive	inactive	–	–	–
CCC1=C(C)C(=O)C(C)CC12C(=O)CCC2C(=O)O (stereo not given)	-11.5	inactive	inactive	–	–	–
C=C[C@]1(C)C[C@H](O)[C@@H]2[C@H](OC(=O)[C@@H]2C)C1/C(C)=C/O[C@@H]1O[C@H](CO)[C@@H](O)[C@H](O)[C@H]1O (stereo not given in full)	-27.7	inactive	inactive	–	–	–
COc1ccc2c(c1)OC[C@]1(O)c3cc4c(cc3O[C@H]21)OCO4	-2.68	inactive	inactive	–	–	–
COC(=O)C1=CO[C@@H](O)C2C(CO)=CCC12 (stereo not given in full)	23	inactive	inactive	–	–	–
O=C(NCCO)c1cccc(-c2cc(Nc3ccc(OC(F)(F)F)cc3)ncn2)c1	1.79	inactive	inactive	–	–	–
CC(=O)OC1CC(C)C2(CCC3(CC(=O)OC3O)O2)C2(C)CCCC(C)(C)C12 (stereo not given)	22.3	inactive	inactive	–	–	–
CC(C)=C1C[C@@]2(C)C(=CC1=O)CC[C@@H](O)[C@@H]2C	4.58	inactive	inactive	–	–	–
CCCN1CCC(c2cccc(S(C)(=O)=O)c2)CC1	-11.9	inactive	inactive	–	–	–
CC(=O)O[C@@H]1[C@@H](OC(=O)/C=C/c2ccccc2)[C@H](C)O[C@@H](O[C@H]2[C@@H]3C=CO[C@@H](O[C@@H]4O[C@H](CO)[C@@H](O)[C@H](O)[C@H]4O)[C@@H]3[C@@]3(CO)O[C@@H]23)[C@@H]1OC(C)=O	-3.82	inactive	inactive	–	–	–
CC1=C2CC(C)(C)CC2C(O)C2=C(C1)C(=O)OC2O (stereo not given)	-7.14	inactive	inactive	–	–	–
N#Cc1cnc2cnc(NCc3cccnc3)cc2c1Nc1ccc(F)c(Cl)c1	–	inactive	inactive	–	–	2.69 µM (active)
CC1(C)CC[C@]2(C(=O)O[C@@H]3O[C@H](CO[C@@H]4O[C@H](CO)[C@@H](O)[C@H](O)[C@H]4O)[C@@H](O)[C@H](O[C@@H]4O[C@H](CO)[C@@H](O)[C@H](O)[C@H]4O)[C@H]3O)CC[C@]3(C)C(=CCC4[C@@]5(C)CC[C@H](O[C@@H]6OC[C@@H](O)[C@H](O)[C@H]6O)[C@@](C)(C(=O)O)C5CC[C@]43C)[C@@H]2C1 (stereo not given in full)	0	inactive	inactive	–	–	–
C=C1CCC2(OC1)OC1CC3C4CC=C5CC(O)CC(O[C@@H]6OC[C@@H](O)[C@H](O)[C@H]6O)C5(C)C4CCC3(C)C1(O)C2C (stereo not given in full)	5.34	inactive	inactive	–	–	–
CC1=C(CO)CC(C(C)C2CCC3C4CC=C5CC(OC6OC(COC7OC(CO)C(O)C(O)C7O)C(O)C(O)C6O)CC(O)C5(C)C4CCC23C)OC1=O (stereo not given)	3.05	inactive	inactive	–	–	–
OCC1OC(Oc2cc(O)cc(/C=C/c3ccc(O)cc3)c2)C(O)C(O)C1O (stereo not given)	-15.3	inactive	3.55 µM (active)	–	–	–
O=C(O)c1cc(O[C@@H]2O[C@H](CO)[C@@H](O)[C@H](O)[C@H]2O)ccc1O	-3.05	inactive	inactive	–	–	–
CCC(C)(NC(=O)C(CCC(N)=O)NC(=O)C1CC(O)CN1C(=O)C(C)(C)NC(=O)C(C)(C)NC(=O)C(CC(C)C)NC(=O)CNC(=O)C(NC(=O)C(C)(C)NC(=O)C(C)(C)NC(=O)C(C)(C)NC(=O)C(Cc1ccccc1)NC(C)=O)C(C)C)C(=O)N1CC(O)CC1C(=O)NC(C)(C)C(=O)NC(CO)Cc1ccccc1 (stereo not given) (Ac-F[Aib][Aib][Aib]VGL[Aib][Aib][Hyp]Q[Iva][Hyp][Aib][Phe(ol)]; configuration not given here)	23.7	–	–	-9.83% [at 11.2 µM]	11.2% [at 11.2 µM]	–
CC(C)=CCCC1(C)/C=C/C(OC(=O)C=C(C)C)C(C)(O)/C=C/C(=O)/C(CO)=C\C1 (stereo not given)	–	inactive	inactive	–	–	10.4 µM (active)
CCC(C)C1NC(=O)C2CCCN2C(=O)C(C(C)C)NC(=O)c2ccccc2NC(=O)C(Cc2ccc(O)cc2)NC(=O)C(C)NC(=O)C(C(C)O)NC1=O (stereo not given) (cyclo([2Abz]VPITAY); configuration not given here)	0.763	inactive	inactive	–	–	–
CC(=O)OC[C@]12[C@H](OC(C)=O)C(=O)[C@@H]3[C@@H](O)[C@@]14O[C@@]3(C)COC(=O)c1cccnc1[C@@H](C)[C@H](C)C(=O)O[C@@H]([C@H](O)[C@@H]2OC(C)=O)[C@]4(C)O	-8.04	inactive	inactive	–	–	–
CC1(C)CC[C@]2(C(=O)O)CC[C@]3(C)C(=CCC4[C@@]5(C)C[C@H](O)[C@H](O[C@@H]6O[C@H](CO)[C@@H](O)[C@H](O)[C@H]6O)[C@@](C)(CO)C5[C@H](O)C[C@]43C)[C@@H]2C1 (stereo not given in full)	-13	inactive	inactive	–	–	–
